From PubChem BioAssay come the findings set out here.

The nature of this experiment: compounds distorting NS3 helicase fluorescence signal – biochemical, NIH Clinical Collection, artefact control for HCV NS3 helicase inhibitor project (AID 743272).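 Further: HCV NS3 helicase with a Cy5 labelled single stranded DNA probe.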 The following applies: fluorescence interference counterscreen, HCV NS3 helicase assay; stronger effect = lower value. For orientation: A counterscreen serves to expose hits that act by an unwanted route or on another target.

Molecules are shown by their SMILES. Active and inactive are the calls of the source. How the calls were made is not given here.

Turning to `CC#C[C@]1(O)CC[C@H]2[C@@H]3CCC4=CC(=O)CCC4=C3[C@@H](c3ccc(N(C)C)cc3)C[C@@]21C`, the fluorescence ratio is 0.97 (inactive).
